Source: ChEMBL document CHEMBL3988442, “University of Dundee, Small-Polar-MMV Screening Library” (2021)
For some of these results: Measured potencies and affinities stand elsewhere.

Experiments:
Parameters in all cases: scale not given: direction of the effect not stated beside the values
[1] = target: Protein translocase subunit SecA (Escherichia coli (strain K12)) (UniProt P10408); experiment: Assay to Identify E. coli SecA ATPase Inhibitors; assay type: functional; conditions: 30 µM
[2] = target: T1, Ubiquitin-activating enzyme e1, putative (Leishmania donovani (strain BPK282A1)) (UniProt E9BSI1); experiment: Leishmania donovani Ubiquitin Activating Enzyme (LdE1); assay type: functional; conditions: 30 µM
T1 sequence (whole entry): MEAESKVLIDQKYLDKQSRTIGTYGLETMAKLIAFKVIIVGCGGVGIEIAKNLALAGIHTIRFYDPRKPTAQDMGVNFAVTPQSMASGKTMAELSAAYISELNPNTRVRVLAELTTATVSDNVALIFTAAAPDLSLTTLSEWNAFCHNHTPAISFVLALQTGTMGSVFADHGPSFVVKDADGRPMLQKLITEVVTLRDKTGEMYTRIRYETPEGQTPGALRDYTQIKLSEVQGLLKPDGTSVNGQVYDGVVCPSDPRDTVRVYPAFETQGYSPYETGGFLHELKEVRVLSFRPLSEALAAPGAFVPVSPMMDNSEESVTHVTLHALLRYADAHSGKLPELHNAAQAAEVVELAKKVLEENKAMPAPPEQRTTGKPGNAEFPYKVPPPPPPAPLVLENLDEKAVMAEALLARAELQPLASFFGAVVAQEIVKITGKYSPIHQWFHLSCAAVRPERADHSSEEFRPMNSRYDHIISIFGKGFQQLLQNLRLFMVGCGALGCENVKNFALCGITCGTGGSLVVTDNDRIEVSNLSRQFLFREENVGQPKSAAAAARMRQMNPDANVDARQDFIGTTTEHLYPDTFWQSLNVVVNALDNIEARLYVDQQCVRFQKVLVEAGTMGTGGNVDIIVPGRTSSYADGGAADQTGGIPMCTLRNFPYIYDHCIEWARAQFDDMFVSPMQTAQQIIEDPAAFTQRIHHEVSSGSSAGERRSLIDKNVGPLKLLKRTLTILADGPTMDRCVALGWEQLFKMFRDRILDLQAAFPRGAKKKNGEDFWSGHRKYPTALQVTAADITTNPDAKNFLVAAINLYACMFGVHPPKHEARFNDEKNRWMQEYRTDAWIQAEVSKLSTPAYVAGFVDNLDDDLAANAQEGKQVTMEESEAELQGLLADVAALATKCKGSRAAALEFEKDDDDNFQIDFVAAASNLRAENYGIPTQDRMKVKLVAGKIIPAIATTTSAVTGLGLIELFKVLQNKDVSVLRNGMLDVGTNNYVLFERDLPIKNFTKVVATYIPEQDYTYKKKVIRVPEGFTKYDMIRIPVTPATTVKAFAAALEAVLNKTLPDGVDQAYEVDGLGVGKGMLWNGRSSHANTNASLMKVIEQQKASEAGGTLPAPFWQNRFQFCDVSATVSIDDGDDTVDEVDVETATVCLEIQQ

[3] = target: AMP-activated protein kinase, AMPK (Homo sapiens) (UniProt P54646+O43741+P54619+Q9UGJ0+Q9Y478+Q13131+Q9UGI9); experiment: AMP-dependent Kinase enzyme assay. An in vitro enzyme assay that detects ADP turnover that is directly proportional to AMPK activity. This uses naive AMPK that is activated during the assay with MK-8722; assay type: functional; conditions: 30 µM
[4] = target: Sialic acid-binding Ig-like lectin 9 (Homo sapiens) (UniProt Q9Y336); experiment: Hs-Siglec9 ALPHAscreen SOP 20170721; conditions: 10 µM
Sequence of Sialic acid-binding Ig-like lectin 9 (Homo sapiens) (Q9Y336 whole entry): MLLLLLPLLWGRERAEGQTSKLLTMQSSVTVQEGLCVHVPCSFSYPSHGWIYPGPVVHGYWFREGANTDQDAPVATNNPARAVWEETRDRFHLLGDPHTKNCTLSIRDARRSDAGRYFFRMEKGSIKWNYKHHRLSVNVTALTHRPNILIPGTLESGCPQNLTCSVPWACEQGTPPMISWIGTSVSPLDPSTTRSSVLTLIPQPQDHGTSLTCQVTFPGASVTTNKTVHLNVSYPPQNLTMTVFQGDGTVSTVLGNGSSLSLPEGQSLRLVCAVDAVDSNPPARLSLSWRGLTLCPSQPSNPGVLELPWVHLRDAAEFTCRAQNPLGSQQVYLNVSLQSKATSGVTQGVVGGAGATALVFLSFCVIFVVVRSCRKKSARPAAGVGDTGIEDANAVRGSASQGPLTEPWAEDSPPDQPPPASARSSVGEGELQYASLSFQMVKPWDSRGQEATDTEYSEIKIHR

Trypanosoma cruzi = experiment: Trypanosoma cruzi phosphomannomutase and mannose-1-phosphate guanylyltransferase assay; assay type: functional; conditions: 10 µM
[5] = target: T2, Arginase-2, mitochondrial (Homo sapiens) (UniProt P78540); experiment: in vitro enzyme assay to detect the production of urea directly proportional to the activity of Arginase II; assay type: functional; conditions: 33.3 µM; note: in the data most compounds retested in dose-response had high values
T2 sequence (whole entry): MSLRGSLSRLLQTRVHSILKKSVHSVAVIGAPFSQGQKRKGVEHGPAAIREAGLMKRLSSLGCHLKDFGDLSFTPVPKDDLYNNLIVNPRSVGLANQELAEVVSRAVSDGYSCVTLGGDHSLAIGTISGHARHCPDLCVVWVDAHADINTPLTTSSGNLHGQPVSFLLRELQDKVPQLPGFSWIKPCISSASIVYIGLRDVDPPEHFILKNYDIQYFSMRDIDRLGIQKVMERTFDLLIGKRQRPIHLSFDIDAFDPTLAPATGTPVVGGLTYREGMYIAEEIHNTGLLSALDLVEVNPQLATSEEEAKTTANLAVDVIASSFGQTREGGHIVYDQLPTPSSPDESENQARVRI

[6] = target: T3, Proteasome subunit beta (Trypanosoma cruzi) (UniProt O96673); experiment: Trypanosoma cruzi proteasome chymotrypsin-like activity (TcProtChymo) assay.; note: in the data most compounds retested in dose-response had high values; assay type: functional; conditions: 9.37 µM
T3 sequence (whole entry): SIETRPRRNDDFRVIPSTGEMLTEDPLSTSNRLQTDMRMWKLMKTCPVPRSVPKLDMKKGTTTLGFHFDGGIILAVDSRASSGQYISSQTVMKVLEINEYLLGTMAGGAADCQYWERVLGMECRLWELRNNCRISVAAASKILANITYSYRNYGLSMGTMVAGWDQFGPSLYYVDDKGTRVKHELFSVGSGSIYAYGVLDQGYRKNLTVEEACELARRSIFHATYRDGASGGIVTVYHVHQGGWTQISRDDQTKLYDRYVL

Homo sapiens = species on record: Homo sapiens; experiment: To identify inhibition of the IFN signalling (Jak-Stat) pathway via expression of an eGFP reporter gene under the control of an IFN-stimulated response element (ISRE) containing MxA promoter.; assay type: functional; conditions: 30 µM
[7] = target: T4, Tyrosyl-tRNA synthetase, putative (Trypanosoma cruzi (strain CL Brener)) (UniProt Q4DSP6); experiment: Trypanosoma cruzi tyrosyl tRNA synthetase (TcYRS) _High Tyrosine SOP; assay type: functional; conditions: 30 µM; note: in the data most compounds retested in dose-response had high values
T4 sequence (whole entry): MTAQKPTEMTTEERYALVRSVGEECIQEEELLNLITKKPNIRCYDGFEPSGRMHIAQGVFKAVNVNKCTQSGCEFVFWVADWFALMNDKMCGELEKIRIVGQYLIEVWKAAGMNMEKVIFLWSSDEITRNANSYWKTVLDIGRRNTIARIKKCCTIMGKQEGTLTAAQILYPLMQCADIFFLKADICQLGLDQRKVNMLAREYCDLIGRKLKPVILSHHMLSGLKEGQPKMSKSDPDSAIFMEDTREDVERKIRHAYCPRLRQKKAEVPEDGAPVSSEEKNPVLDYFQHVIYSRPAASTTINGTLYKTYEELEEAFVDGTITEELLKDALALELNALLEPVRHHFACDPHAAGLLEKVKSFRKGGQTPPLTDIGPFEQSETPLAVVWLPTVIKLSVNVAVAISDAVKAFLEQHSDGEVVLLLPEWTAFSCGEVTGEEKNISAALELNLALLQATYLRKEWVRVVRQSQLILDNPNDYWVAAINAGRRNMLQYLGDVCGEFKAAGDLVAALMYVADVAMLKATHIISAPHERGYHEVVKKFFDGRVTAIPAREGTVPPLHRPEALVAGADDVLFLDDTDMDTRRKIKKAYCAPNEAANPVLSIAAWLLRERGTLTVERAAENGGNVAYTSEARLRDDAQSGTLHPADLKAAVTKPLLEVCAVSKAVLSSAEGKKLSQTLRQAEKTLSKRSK

[8] = target: T4, Tyrosyl-tRNA synthetase, putative (Trypanosoma cruzi (strain CL Brener)); experiment: Trypanosoma cruzi tyrosyl tRNA synthetase (TcYRS) SOP; assay type: functional; conditions: 30 µM
[9] = target: Chromo domain-containing protein 1 (Saccharomyces cerevisiae (strain ATCC 204508 / S288c) (Baker's yeast)) (UniProt P32657); experiment: ScCHD-1 Enzyme Inhibition Assay; assay type: functional; conditions: 30 µM; note: in the data most compounds retested in dose-response had high values
Sequence of Chromo domain-containing protein 1 (Saccharomyces cerevisiae (strain ATCC 204508 / S288c) (Baker's yeast)) (P32657 whole entry, the tested form may be a part): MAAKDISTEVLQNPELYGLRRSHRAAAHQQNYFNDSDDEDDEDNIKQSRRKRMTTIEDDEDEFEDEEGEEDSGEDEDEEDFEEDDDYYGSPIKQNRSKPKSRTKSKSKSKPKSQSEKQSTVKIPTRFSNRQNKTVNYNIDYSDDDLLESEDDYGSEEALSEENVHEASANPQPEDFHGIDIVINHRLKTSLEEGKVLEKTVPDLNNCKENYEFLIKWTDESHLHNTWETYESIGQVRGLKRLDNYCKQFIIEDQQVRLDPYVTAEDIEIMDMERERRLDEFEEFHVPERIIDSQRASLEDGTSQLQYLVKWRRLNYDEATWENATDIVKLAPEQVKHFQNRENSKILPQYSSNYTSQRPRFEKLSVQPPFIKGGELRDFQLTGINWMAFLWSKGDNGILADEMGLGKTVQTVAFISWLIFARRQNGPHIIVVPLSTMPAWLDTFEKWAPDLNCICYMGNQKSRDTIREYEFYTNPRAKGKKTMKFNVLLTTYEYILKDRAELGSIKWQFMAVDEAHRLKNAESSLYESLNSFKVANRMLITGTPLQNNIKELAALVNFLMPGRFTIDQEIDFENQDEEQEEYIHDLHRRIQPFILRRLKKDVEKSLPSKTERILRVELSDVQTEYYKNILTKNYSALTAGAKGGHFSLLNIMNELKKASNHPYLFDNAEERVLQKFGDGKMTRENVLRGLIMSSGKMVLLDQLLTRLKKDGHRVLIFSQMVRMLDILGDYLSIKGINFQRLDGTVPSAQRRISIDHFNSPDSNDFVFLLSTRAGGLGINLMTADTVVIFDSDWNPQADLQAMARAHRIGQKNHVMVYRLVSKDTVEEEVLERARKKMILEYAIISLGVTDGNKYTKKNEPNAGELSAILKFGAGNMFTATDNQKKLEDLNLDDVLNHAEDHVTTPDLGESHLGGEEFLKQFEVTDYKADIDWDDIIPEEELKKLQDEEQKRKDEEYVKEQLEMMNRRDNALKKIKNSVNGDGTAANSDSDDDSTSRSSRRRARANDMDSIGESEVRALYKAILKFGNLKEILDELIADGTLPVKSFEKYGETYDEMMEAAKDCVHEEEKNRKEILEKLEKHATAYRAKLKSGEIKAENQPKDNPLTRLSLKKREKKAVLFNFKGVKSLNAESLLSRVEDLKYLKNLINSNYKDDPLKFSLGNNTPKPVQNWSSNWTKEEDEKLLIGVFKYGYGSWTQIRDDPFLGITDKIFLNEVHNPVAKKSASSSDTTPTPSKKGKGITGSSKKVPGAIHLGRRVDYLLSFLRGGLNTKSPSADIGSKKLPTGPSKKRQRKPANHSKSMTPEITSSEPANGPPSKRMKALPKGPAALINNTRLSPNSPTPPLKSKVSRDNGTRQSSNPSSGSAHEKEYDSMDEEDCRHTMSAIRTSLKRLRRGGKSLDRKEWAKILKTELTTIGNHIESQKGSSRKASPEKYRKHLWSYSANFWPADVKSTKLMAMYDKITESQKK

Sequence of Protein translocase subunit SecA (Escherichia coli (strain K12)) (P10408 whole entry): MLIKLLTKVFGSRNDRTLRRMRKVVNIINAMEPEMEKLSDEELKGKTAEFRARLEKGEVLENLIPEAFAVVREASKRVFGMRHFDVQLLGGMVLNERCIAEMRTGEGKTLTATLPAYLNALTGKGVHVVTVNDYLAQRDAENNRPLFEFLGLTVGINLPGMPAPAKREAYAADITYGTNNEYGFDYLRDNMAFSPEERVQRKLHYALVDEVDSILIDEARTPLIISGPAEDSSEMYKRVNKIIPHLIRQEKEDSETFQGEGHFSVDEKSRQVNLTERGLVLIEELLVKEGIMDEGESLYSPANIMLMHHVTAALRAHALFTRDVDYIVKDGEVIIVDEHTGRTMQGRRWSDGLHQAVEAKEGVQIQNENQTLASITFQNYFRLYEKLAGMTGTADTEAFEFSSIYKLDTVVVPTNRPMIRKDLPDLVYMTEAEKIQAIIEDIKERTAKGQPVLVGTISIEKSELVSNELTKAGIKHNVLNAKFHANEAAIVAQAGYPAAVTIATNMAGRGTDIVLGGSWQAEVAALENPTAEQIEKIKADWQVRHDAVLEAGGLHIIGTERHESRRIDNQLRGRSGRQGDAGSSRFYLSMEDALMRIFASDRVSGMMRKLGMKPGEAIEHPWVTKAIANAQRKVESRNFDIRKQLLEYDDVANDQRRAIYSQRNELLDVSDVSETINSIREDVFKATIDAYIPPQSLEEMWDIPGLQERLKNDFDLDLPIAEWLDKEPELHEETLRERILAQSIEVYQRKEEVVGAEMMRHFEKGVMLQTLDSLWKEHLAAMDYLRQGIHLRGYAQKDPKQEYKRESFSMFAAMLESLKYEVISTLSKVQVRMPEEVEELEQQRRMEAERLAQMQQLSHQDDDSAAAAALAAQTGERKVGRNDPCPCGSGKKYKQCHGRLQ

| SMILES | Percent Effect [1] [%] | Percent Effect [2] [%] | Percent Effect [3] [%] | Percent Effect [4] [%] | Percent Effect (Trypanosoma cruzi) [%] | Percent Effect [5] [%] | Percent Effect [6] [%] | Percent Effect (Homo sapiens) [%] | Percent Effect [7] [%] | Percent Effect [8] [%] | Percent Effect [9] [%] |
| --- | --- | --- | --- | --- | --- | --- | --- | --- | --- | --- | --- |
| CCc1nc(NCCCOC)c2c(n1)c(C)nn2C | 0.06 | 17.3 | 0.763 | 2.98 | 1.18 | -0.176 | 20.1 | 29.9 | 5.29 | 17.9 | -11.5 |
| COc1ccc(NC(C)C(=O)NCCc2cccs2)cc1F (stereo unspecified) | -7.72 | -2.74 | -49.8 | 6.34 | -3.92 | 0 | 15.3 | 14.2 | -1.07 | -5 | -3.93 |
| Cc1ccc(NC(=O)NC(C)c2nc[nH]n2)s1 (stereo unspecified) | -7.16 | 5.41 | 1.69 | 19.6 | -0.293 | 2.23 | 9.7 | -8.4 | 6.45 | 13.6 | -2.14 |
| COCc1cc(NCCc2ccc(F)cc2)n2nccc2n1 | -5.32 | 0 | 14.1 | -6.47 | -0.196 | -2.27 | -0.887 | -6.7 | 1.07 | 5 | -5.83 |
| CCN(CC)Cc1cn2c(n1)CN(C(=O)c1cc(C)on1)CC2 | -2.81 | 16.2 | 5.86 | -5.08 | -4.01 | 9.24 | 23.2 | -1.45 | 2.16 | 10.3 | -0.746 |
| CNS(=O)(=O)c1cccc(C(C)NCc2nccn2C(C)C)c1 (stereo unspecified) | -0.324 | 13.5 | -9.13 | -6.24 | -0.781 | 16.2 | 16.3 | 10.9 | 10.9 | 15.8 | 2.31 |
| CCc1csc(C2CCCN(C(=O)c3ccnc(N(C)C)c3)C2)n1 (stereo unspecified) | -1.95 | 13.2 | 0.891 | -9.58 | 4.58 | -3.55 | 7.77 | 41.7 | 4.25 | 13 | -4.33 |
| CNc1cc(N2CCCC2CNCc2c[nH]nc2C(C)(C)C)ncn1 (stereo unspecified) | -3.59 | 0 | -14.4 | -4.25 | -4.88 | -4.17 | 6 | -0.674 | 5.94 | 6.1 | 0.0939 |
| O=C(CCNC(=O)c1ccccc1)Nc1ccncc1 | 1.26 | 10.5 | 6.49 | -0.508 | -4.58 | -8.28 | 13.5 | 3.87 | 2.13 | 10.4 | -2.65 |
| CN(C)CC1CN(C(=O)NCc2ccccc2)Cc2nccn2C1 (stereo unspecified) | -2.59 | 13.7 | -1.1 | 4.01 | -1.59 | -3.19 | 5.39 | 3.73 | 3.12 | 6.17 | 1.81 |
| CCN(CC)C(=O)CCc1c(C)nc2cc(O)nn2c1C | -1.3 | 0 | -288 | 0.0855 | -3.99 | -1.18 | 24.1 | 3.53 | 4.25 | 7.79 | -6.56 |
